According to PubChem BioAssay AID588849 (Broad Institute, 2011):
Entries with a potency or affinity are not part of this list.

The compounds below were run against CAAX prenyl protease 2 (Homo sapiens) (UniProt Q9Y256) (assay: human Rce1 protease inhibitors, dose response, biochemical, yeast membranes, quenched-peptide fluorescence, cherry-pick (AID 588849)). Settings: yeast membrane fractions expressing human Rce1, quenched-peptide fluorescence, 4 h; series mostly up to 10 µM; activity change, negative = inhibition: at the top concentration; call rule not given here.
Sequence of CAAX prenyl protease 2 (Homo sapiens) (Q9Y256 whole entry, looked up): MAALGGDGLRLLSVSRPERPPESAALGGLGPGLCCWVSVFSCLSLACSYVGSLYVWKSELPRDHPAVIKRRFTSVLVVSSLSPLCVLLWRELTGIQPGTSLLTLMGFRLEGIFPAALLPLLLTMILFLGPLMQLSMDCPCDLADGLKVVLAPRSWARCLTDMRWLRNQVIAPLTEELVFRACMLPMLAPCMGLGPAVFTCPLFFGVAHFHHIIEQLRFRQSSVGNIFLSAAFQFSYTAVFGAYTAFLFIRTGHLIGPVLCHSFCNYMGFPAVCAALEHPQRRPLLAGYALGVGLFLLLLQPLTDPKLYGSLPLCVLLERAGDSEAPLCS

Activity change, negative = inhibition, inactive:
Cc1cc2cc(C#N)c(NCCNC(=S)NCCCN3CCOCC3)nc2cc1C -3.66%
C=CCc1cccc(/C=N/NC(=O)COc2ccc(-n3cnnn3)cc2)c1O 6.81% [at 3.5 µM]
CCOc1cccc(-c2c(C(=O)N/N=C/c3c(F)cccc3Cl)nnn2-c2nonc2N)c1 4.61%
CCN(CC)CCCNc1cc(C)nc2cc(-c3cccs3)nn12 -17.1%
CCOC(=O)C1CCCN(C(=O)CCn2nnnc2CN2CCOCC2)C1 (stereo not drawn) -23%
Cc1ccc(C2(COC(=O)C(C)C)CO2)c(OC(=O)C(C)C)c1 (stereo not drawn) -12.2%
COc1ccc(OC)c(/C=N/NC(=O)Cn2ccnc2C)c1 -12.8%
COC(C/C=C/C(=O)[C@H](C)OCc1ccccc1)OC -4.27%
Cc1cccc(NS(=O)(=O)c2ccc(C)c(C(=O)OCC(=O)Nc3cc(C)on3)c2)c1 -6.78%
O=c1c(-c2ccccc2)c(O)c2ccccc2n1-c1ccccc1 -15.8%
O=C(C1CCC(=O)N(C2CC2)C1)N1CCN(c2ccccc2Cl)CC1 (stereo not drawn) 1.85%
Cc1cc2cc(C(=O)N3CCc4c([nH]c5ccccc45)C3c3ccccn3)ccc2o1 (stereo not drawn) -4.49%
O=C(Nc1cccc(-c2cn3ccccc3n2)c1)C1CC1 -8.07%
COc1cc(C(=O)OCC(=O)Nc2ccc(SC(F)F)cc2)cc(OC)c1OC -11.7%
Cc1cc(N/N=C/c2ccc(O)c(C)c2O)nc(-c2ccccc2O)n1 0.948%
CCc1cc(=O)oc2c3c(cc(OCC(=O)NCCCC(=O)O)c12)OC(C)(C)CC3 58.4%
CC(C)N1CCN(Cc2ccc(OCc3ccccc3)cc2)CC1CCO (stereo not drawn) 8.65%
CCCCNC(=S)NNC(=O)CCn1cc(C)cn1 -9.78%
